The values that follow come from PubChem BioAssay.

The test system of assay [1] is Human papillomavirus type 1a protein E7 (residues 44-93). Description: small molecules binding HPV E7 44-93 – biochemical, small-molecule microarray, residues 44-93, 635 nm fluorescence, primary screen (AID 1108).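 Further: E7 fragment applied at 1 µg/mL in TBST for 1 h at 4 C; score combines spot fluorescence with its signal to noise ratio.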 Particulars: fluorescence 635 nm, higher = more signal.
A short description of assay [2]: hepatitis C replication reporter changes, two-sided – Huh7 cells, luciferase reporter, HCV replication inhibitor project, primary screen (AID 1109).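 Further: huh7 hepatoma cells harbouring a luciferase neomycin HCV replicon reporter; luciferase luminescence as measure of HCV replicon replication; test concentration not given here.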 The following applies: Huh7 HCV replicon luciferase reporter, 48 h; higher = more signal. In general terms: Reporter assays use an easily measured gene product as a stand-in for the process of interest.
The target in assay [3] is Left-right determination factor 2 (Homo sapiens) (UniProt O00292). Description: small molecules binding LEFTY2 protein – biochemical, small-molecule microarray, 635 nm fluorescence scan, primary screen (AID 1110). Particulars: higher = more signal.
For assay [4], the target named is Calmodulin-1 (Homo sapiens) (UniProt P0DP23). Put plainly: small molecules binding calmodulin-1 with EGTA – biochemical, small-molecule microarray, Cy5-labelled CALM1, profiling panel (AID 1111).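 Further: labelled calmodulin applied in Tris saline Tween buffer holding calcium plus EGTA and DTT.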 The following applies: Cy5-CALM1 binding fluorescence, higher = more signal.
Assay [5] has the same target. Put plainly: small molecules binding Ca-loaded calmodulin-1 – biochemical, small-molecule microarray, Cy5-labelled CALM1, plus calcium, artefact control for SMM control-protein annotation, profiling panel (AID 1112).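 Further: score merges spot fluorescence with signal to noise from triplicate slides.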 The following applies: Cy5-CALM1 binding fluorescence, higher = more signal.
Assay [6] in a line: probe aWnt5a binding to arrayed compounds – biochemical, biotinylated probe, 635/667 nm fluorescence, primary screen (AID 1113).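 Further: score merges 667 nm fluorescence intensity with signal-to-noise per printed feature.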 The following applies: small-molecule microarray, higher = more signal.
Assay [7] can be described thus: probe aShh binding to arrayed compounds – biochemical, biotinylated probe, 635/667 nm fluorescence, primary screen (AID 1114).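 Further: probe is biotin-labelled aShh protein from a stem cell growth factor screen; measures binding of labelled protein to compounds printed on the slide; score merges feature fluorescence at 667 nm with signal-to-noise.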 The following applies: small-molecule microarray, higher = more signal.
The nature of assay [8]: probe aNog binding to arrayed compounds – biochemical, biotinylated probe, 635/667 nm fluorescence, primary screen (AID 1115).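 Further: probe is biotinylated aNog protein used at 0.15 µg/mL for 1 h at 4 C; z-score combines 667 nm fluorescence of each spot with its signal to noise.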 Particulars: small-molecule microarray, higher = more signal.
The target in assay [9] is Torsin-1A-interacting protein 1 (Homo sapiens) (UniProt Q5JTV8). Put plainly: compound microarray binding of lysate hLAP1 – cell lysate, small-molecule microarray, COS7 lysate, 635/667 nm fluorescence, primary screen (AID 1116). The following applies: 635 nm fluorescence, higher = more signal.
Assay [10] concerns the target Alpha-bungarotoxin (Bungarus multicinctus) (UniProt P60615). Description: compounds binding labelled alpha-BTX control protein – biochemical, small-molecule microarray, Alexa647 label, 635/667 nm fluorescence, artefact control for SMM control protein annotation, profiling panel (AID 1117). The following applies: alpha-BTX-A647 binding fluorescence, higher = more signal.

In assay [11] the target is Albumin (Bos taurus) (UniProt P02769). Put plainly: compounds binding labelled BSA control protein – biochemical, small-molecule microarray, Alexa647 label, 635/667 nm fluorescence, artefact control for SMM control protein annotation, profiling panel (AID 1118).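 Further: score merges 667 nm emission intensity and signal-to-noise per printed compound spot.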 The following applies: BSA-A647 binding, fluorescence 635 nm, higher = more signal.
Assay [12] in a line: probe aXIP binding to arrayed compounds – biochemical, NeuroSMM set, 635/667 nm fluorescence, primary screen (AID 1119).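 Further: probe is the protein aXip251-270 applied at 1 µg/mL to compound-printed slides; binding of probe to printed compounds measured as 667 nm fluorescence plus signal to noise.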 Particulars: small-molecule microarray, higher = more signal, called active from +8 up or from −8 down.
Assay [13] can be described thus: probe aNOTCH3 binding on compound microarray – biochemical, small-molecule microarray, 635/667 nm fluorescence, primary screen (AID 1120).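 Further: probe is a biotin-tagged antibody raised against NOTCH3 rather than NOTCH3 protein; score merges spot fluorescence near 667 nm with spot signal to noise.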 The following applies: higher = more signal.
A short description of assay [14]: probe aNOTCH2 binding on compound microarray – biochemical, small-molecule microarray, 635/667 nm fluorescence, primary screen (AID 1121).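 Further: score merges feature fluorescence read at 667 nm with its signal to noise.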 Particulars: higher = more signal.
For assay [15], the target named is Carbonic anhydrase 2 (Homo sapiens) (UniProt P00918). Put plainly: compounds binding carbonic anhydrase 2 – biochemical, small-molecule microarray, Alexa647-labelled CAII, profiling panel (AID 1122). The following applies: CAII-A647 binding fluorescence, higher = more signal.
Assay [16] in a line: COS7 lysate on small-molecule microarray, probe aHis, 635 nm (AID 1123).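 Further: z-score combines 667nm fluorescence intensity with signal-to-noise per printed compound spot.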 The following applies: COS7 cell lysate, fluorescence, higher = more signal.
Assay [17] can be described thus: probe aLAP1 signal on lysate-treated microarray – cell lysate, small-molecule microarray, COS7 lysate, primary screen (AID 1124).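 Further: lysate comes from COS7 cells expressing LAP1 and is applied at 0.3 µg/mL; score merges spot fluorescence near 667 nm with signal-to-noise over triplicate slides.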 The following applies: probe aLAP1, fluorescence, higher = more signal.
Assay [18] relates to Sam68 (KHDRBS1). Description: compounds binding KHDRBS1 protein – biochemical, small-molecule microarray, 635 nm fluorescence, primary screen (AID 1125).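 Further: score merges 667 nm channel intensity with signal to noise over triplicate slides.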 The following applies: higher = more signal.
Assay [19] has as its system Chordin-like protein 2 (CHRDL2). Description: compounds binding chordin-like 2 – biochemical, small-molecule microarray, 635 nm fluorescence, primary screen (AID 1126).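 Further: printed compound slides probed with Chrdl2 protein at 4 µg/mL for 1 h at 4 C; score merges 667 nm emission intensity with signal to noise over three replicate slides.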 Particulars: fluorescence 635 nm, higher = more signal.
For assay [20], the target named is Concanavalin-A (Canavalia ensiformis) (UniProt P02866). Put plainly: compounds binding concanavalin A lectin – biochemical, small-molecule microarray, Alexa647 label, 635 nm, artefact control for SMM control protein annotation, primary screen (AID 1127).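 Further: z combines 667 nm emission intensity with signal-to-noise across three replicate slides.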 The following applies: ConA-A647 binding fluorescence, higher = more signal.

The source made the active and inactive calls.

Chain of Concanavalin-A (Canavalia ensiformis) (P02866 whole entry, looked up): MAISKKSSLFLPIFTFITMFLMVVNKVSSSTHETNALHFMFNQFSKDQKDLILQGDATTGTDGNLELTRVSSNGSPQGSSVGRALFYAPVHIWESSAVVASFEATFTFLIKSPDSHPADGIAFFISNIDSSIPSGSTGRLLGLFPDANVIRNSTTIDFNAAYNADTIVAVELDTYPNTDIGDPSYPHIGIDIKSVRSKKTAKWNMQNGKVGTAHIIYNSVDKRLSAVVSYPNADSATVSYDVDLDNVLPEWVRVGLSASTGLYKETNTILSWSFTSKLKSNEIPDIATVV
Chain of Left-right determination factor 2 (Homo sapiens) (O00292 whole entry, looked up): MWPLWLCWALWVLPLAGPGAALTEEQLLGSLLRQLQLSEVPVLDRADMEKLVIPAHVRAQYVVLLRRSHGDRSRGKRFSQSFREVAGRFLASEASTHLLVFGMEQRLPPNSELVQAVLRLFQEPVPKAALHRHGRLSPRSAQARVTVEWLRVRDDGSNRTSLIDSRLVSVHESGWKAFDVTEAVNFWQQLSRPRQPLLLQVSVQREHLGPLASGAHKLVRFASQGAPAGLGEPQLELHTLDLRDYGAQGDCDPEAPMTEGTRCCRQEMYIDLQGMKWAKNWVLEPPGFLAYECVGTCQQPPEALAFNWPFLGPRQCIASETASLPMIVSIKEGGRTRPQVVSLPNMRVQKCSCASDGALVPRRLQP
Chain of Alpha-bungarotoxin (Bungarus multicinctus) (P60615 whole entry, looked up): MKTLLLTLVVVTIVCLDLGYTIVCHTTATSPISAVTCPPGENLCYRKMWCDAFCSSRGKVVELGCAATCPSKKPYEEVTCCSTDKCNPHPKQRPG
Chain of Torsin-1A-interacting protein 1 (Homo sapiens) (Q5JTV8 whole entry, looked up): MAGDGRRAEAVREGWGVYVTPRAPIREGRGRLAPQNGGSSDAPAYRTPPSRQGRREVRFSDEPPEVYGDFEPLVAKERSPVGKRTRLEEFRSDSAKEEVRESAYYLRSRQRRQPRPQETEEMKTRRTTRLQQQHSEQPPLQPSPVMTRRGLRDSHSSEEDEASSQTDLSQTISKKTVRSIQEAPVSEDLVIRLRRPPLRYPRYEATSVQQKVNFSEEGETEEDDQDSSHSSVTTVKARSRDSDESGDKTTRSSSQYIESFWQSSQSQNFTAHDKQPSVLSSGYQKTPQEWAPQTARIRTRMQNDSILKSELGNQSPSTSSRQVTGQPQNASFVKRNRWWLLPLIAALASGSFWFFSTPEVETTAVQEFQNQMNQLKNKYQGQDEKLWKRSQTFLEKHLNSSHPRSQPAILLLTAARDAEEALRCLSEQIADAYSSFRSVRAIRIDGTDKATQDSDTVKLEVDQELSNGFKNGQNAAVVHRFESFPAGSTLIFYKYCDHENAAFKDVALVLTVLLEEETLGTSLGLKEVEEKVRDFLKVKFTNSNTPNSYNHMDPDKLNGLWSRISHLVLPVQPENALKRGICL
Chain of Albumin (Bos taurus) (P02769 whole entry, looked up): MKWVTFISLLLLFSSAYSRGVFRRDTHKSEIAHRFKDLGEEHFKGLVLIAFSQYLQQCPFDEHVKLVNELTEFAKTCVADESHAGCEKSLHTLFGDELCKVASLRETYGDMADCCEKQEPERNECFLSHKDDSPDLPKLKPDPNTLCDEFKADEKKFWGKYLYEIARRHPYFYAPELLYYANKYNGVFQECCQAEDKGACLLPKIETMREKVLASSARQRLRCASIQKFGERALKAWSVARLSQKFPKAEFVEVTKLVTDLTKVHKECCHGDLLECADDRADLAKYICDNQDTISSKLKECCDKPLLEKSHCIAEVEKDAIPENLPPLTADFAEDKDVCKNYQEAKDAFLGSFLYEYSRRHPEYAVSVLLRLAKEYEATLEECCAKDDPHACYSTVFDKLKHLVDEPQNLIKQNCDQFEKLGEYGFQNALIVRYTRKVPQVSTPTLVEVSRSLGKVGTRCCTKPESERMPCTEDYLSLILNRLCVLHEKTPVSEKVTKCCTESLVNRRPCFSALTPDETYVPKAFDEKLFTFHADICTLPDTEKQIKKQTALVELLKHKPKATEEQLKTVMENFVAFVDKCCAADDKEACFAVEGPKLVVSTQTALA

Take `CC(CCN1CCCc2nc(C)c(C)cc21)=NO[C@@H](C)c1cn([C@H](CO)Cc2ccccc2)nn1`: the composite z-score is 0.425 in assay [1]; 0.67 in assay [3]; -0.168 in [4]; -0.671 in [5]; -0.0199 in [6]; 0.0952 in [7]. The composite z-score in [8] is 0.139; in assay [9], 0.527; in assay [10], 0.117; in assay [11], -0.139; in assay [13], 0.184; in assay [14], -0.0282. Further, the composite z-score in [15] was 0.074; in [16] it was 0.531; in assay [17], -0.0771; in [18] it was 0.477; in [19], 0.801; in [20], 0.497. Also, the z-score in assay [2] is -0.0976. The composite Z-score in [12] was 0.344 (inactive).

Take `CC(CCC(=O)OC[C@H]1O[C@H](C#Cc2ccccc2)C=C[C@@H]1Oc1ccc(C)cc1)=NO[C@@H](C)c1cc(-c2c(C)cc(C)cc2C)no1`: the composite z-score is -0.612 in assay [1]; -0.547 in [3]; -0.413 in [4]; -0.262 in assay [5]; -0.232 in assay [6]; 0.0121 in assay [7]. In addition, the composite z-score in assay [8] was -0.118; in [9], 0.328; in assay [10], 0.326; in assay [11] it was 0.363; in assay [13], -0.272; in [14], -0.14. For the same compound, the composite z-score in assay [15] is -0.0955; in [16], 0.0007; in [17] it was 0.173; in assay [18], -0.42; in assay [19], -0.872; in [20], -0.214. In assay [2], the z-score is -0.824. The composite Z-score in assay [12] is -0.61 (inactive).

`CC(C)=CCCC(C)=CCON=C1[C@H]2CCn3c(=O)n(-c4ccccc4)c(=O)n3[C@H]2[C@H](O)[C@@H]2O[C@H]12`: the composite z-score in assay [1] is 1.35; in assay [3] it was 0.802; in [4] it was -0.198; in assay [5], -0.807; in assay [6] it was -0.154; in assay [7], -0.102. Further, the composite z-score is -0.061 in assay [8]; 0.458 in [9]; 0.514 in [10]; 0.271 in assay [11]; 0.185 in assay [13]; -0.14 in assay [14]. The composite z-score in [15] came out at 0.464; in assay [16], 1.18; in [17], 0.353; in [18], 1.22; in assay [19], 1.02; in [20], 0.763. For the same compound, the z-score in assay [2] was -3.17. For the same compound, the composite Z-score in assay [12] was 0.0213 (inactive).

`COC(=O)[C@@H]1CC[C@H](C)[C@@H](c2ccc(C)cc2)N1C(=O)c1ccc(C=NOC[C@H]2O[C@H](c3ccccc3)C=C[C@@H]2Oc2ccc(OC)cc2)cc1`: the composite z-score in [1] is 0.404; in [3], 0.35; in [4], -0.156; in assay [5], -0.551; in assay [6] it was 0.0104; in [7], -0.234. The composite z-score is 0.0498 in assay [8]; 1.18 in [9]; 0.304 in [10]; 0.312 in assay [11]; 0.0257 in [13]; -0.161 in assay [14]. In addition, the composite z-score was -0.145 in assay [15]; -0.336 in assay [16]; -0.192 in assay [17]; 0.233 in assay [18]; 0.692 in [19]; 0.45 in [20]. In addition, the z-score in assay [2] is -0.739. Also, in [12], the composite Z-score was -0.496 (inactive).

For the compound `CCOC(=O)CCN1C(=O)[C@H]2[C@H]3[C@H](O)[C@H](O)CC(=NO[C@@H]4O[C@H](CO)[C@@H](O)[C@H](O)[C@H]4O)[C@H]3CC[C@H]2C1=O`, the composite z-score in assay [1] is 0.0713; in assay [3], 0.523; in assay [4], 0.112; in assay [5] it was -0.847; in assay [6], -0.0286; in [7], -0.156. For the same compound, the composite z-score in assay [8] is -0.0309; in [9], -0.127; in assay [10] it was 0.263; in assay [11], 0.0221; in assay [13] it was -0.15; in [14], -0.113. In addition, the composite z-score is 0.197 in assay [15]; 0.174 in [16]; -0.0363 in [17]; 0.201 in assay [18]; 0.52 in [19]; 0.487 in assay [20]. The compound also returned a z-score in assay [2] of 0.587. Also, the composite Z-score in [12] is -0.048 (inactive).

With `CCOC(=O)[C@H](CC(C)C)NC(=O)CCC1CC(OC(=O)NCCc2ccc(F)cc2)CC2(CCCC(COC(=O)NCc3cccc4ccccc34)O2)O1` (stereo not given in full), the composite z-score in assay [1] was 0.548; in [3] it was 0.824; in assay [4], 0.239; in assay [5] it was -0.364; in assay [6] it was -0.156; in assay [7] it was -0.237. Moreover, the composite z-score in [8] is -0.497; in assay [9], 0.219; in assay [10] it was 0.0466; in assay [11] it was 0.426; in [13] it was -0.235; in assay [14] it was 0.12. The composite z-score in [15] is 0.276; in assay [16], 0.96; in [17], -0.138; in [18], 0.695; in assay [19], 0.282; in [20], 0.873. Moreover, the z-score in assay [2] is -0.893. Besides, the composite Z-score in assay [12] was -0.275 (inactive).

Regarding `COc1ccc(COC(=O)NN=C2C[C@@H](O)[C@@H](O)[C@@H]3[C@@H]4C(=O)N(C[C@@H]5CCCO5)C(=O)[C@@H]4CC[C@@H]23)cc1`, the composite z-score in [1] was 0.222; in assay [3] it was 0.179; in [4] it was 0.342; in assay [5], -0.636; in assay [6] it was -0.172; in assay [7], -0.0793. For the same compound, the composite z-score in assay [8] was -0.0496; in assay [9], 0.411; in [10] it was 0.915; in assay [11] it was 0.0566; in [13], -0.128; in assay [14], -0.0832. The composite z-score was determined as 0.234 in assay [15]; 0.727 in assay [16]; 0.824 in assay [17]; 0.78 in assay [18]; 0.508 in [19]; 0.327 in assay [20]. This compound also returned a z-score in [2] of 0.778. The composite Z-score in assay [12] was 0.58 (inactive).

With `CO[C@H]1COC(=O)CCC[C@H](C)[C@H](OC)COC(=O)CC=C[C@@H]1C`, the composite z-score in assay [1] was -1.46; in assay [3], 0.804; in [4], -0.294; in [5], -1.2; in [6], -0.156; in [7], -0.138. The composite z-score in assay [8] is -0.258; in [9], 0.307; in assay [10], -0.0936; in assay [11], -0.235; in assay [13] it was -0.189; in assay [14], -0.118. In addition, the composite z-score was -0.515 in [15]; -1.17 in assay [16]; -0.219 in [17]; -0.219 in assay [18]; 1.15 in assay [19]; -0.362 in assay [20]. Further, the z-score in [2] is -1.34. Moreover, the composite Z-score in assay [12] was -0.348 (inactive).
